Sampled rows, rich in hits. Any-hit rate of the full collection: about 10%.
aGal spleen mod: inhibitors or activators of human alpha-galactosidase in spleen homogenate. 240,000 compounds, 0.008% hits. Potency, µM (titrated, usually from 80 µM), inactives show top-dose activity change, negative = inhibition, actives largely listed as inhibitors. AID 2107. human spleen homogenate, 4MU-alpha-Gal fluorescence, 40 min;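 also: potency is read from the fitted curve at half-maximal effect; 0% = enzyme with vehicle and -100% = no enzyme basal signal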
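Human spleen homogenate (1 ug) was the enzyme source, with 4-methylumbelliferyl-alpha-D-galactopyranoside (1 mM final) in pH 5.0 citrate buffer with 0.01% Tween-20. Compounds were titrated; after 40 min at 37C, NaOH/glycine stop, 4-MU fluorescence read; AC50 from Hill fits.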
PNC assembly inh: perinucleolar compartment assembly inhibition | AID 2417 | 140,000 compounds, 3.1% hits | activity change (PNC), negative = inhibition, % at 10 µM | PC3M PTB-GFP, PNC prevalence imaging, 16 h; hits give low values;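 active = readout at or below -70, meaning at least 70% loss of cells showing the perinucleolar compartment, a nuclear body marking cancer cells; inconclusive = readout between -30 and a set limit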;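 also: plate controls were DMSO wells for no effect and camptothecin positive control wells for full effect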
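Read-out is percentage of cells bearing a perinucleolar compartment, from automated 20x imaging of fixed, Hoechst-stained PC3M PTB-GFP cells. Cells were seeded 4 h, then exposed 16 h to compound (23 nl of library stock) in duplicate plates.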
ALDH1A1 inh: ALDH1A1 (human) enzyme inhibition | P00352 | Purified ALDH1A1, NADH fluorescence, propionaldehyde substrate | Potency, µM (top dose mostly 75.3 µM), inactives show at the highest dose activity, negative = inhibition, actives largely listed as inhibitors | 220,000 compounds, 7.3% hits; active = well fitted inhibition curve with a large enough effect, not every such curve was filed as active; inconclusive = small, poorly fitted or top-dose-only effect, or another doubt; inactive = no such curve, though single readings can be large or run the other way;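 also: potency is read from the fitted curve at half-maximal effect; plate controls were no enzyme wells and a reference inhibitor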
HPGD inh: blocks human HPGD enzyme activity; P15428; purified HPGD, NADH fluorescence kinetic, PGE2 substrate; Potency, µM, for the others: at the top dose activity change, negative = inhibition, actives largely listed as inhibitors; 150,000 compounds, 4.3% hits; active = well fitted inhibition curve with a large enough effect, not every such curve was filed as active; inconclusive = small, poorly fitted or top-dose-only effect, or another doubt; inactive = no such curve, though single readings can be large or run the other way; also: potency is read from the fitted curve at half-maximal effect
Target sequence (P15428 whole entry, looked up): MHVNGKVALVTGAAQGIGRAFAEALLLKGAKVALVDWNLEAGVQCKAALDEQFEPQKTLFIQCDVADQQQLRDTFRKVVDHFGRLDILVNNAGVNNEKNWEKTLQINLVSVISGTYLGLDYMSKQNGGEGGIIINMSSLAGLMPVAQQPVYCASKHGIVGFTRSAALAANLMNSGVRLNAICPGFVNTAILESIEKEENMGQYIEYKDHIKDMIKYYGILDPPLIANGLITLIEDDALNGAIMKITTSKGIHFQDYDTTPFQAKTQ
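NADH formation kinetics: reaction with 30 uM PGE2 and 1 mM NAD+ (final), 20 nM enzyme, Tris-HCl pH 8 with Tween 20, after 15 min compound preincubation at room temperature. Fluorescence change, last versus first of five reads.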
GLA inh pH 4.5: inhibitors of human alpha-galactosidase A at pH 4.5; activity change, negative = inhibition, % at 105 µM; purified enzyme, 4-MU-alpha-Gal fluorescence, pH 4.5; P06280; 230,000 tested, under 10 active;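 also: 0% = full activity with enzyme and -100% = basal without enzyme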
Target sequence (P06280 whole entry, looked up): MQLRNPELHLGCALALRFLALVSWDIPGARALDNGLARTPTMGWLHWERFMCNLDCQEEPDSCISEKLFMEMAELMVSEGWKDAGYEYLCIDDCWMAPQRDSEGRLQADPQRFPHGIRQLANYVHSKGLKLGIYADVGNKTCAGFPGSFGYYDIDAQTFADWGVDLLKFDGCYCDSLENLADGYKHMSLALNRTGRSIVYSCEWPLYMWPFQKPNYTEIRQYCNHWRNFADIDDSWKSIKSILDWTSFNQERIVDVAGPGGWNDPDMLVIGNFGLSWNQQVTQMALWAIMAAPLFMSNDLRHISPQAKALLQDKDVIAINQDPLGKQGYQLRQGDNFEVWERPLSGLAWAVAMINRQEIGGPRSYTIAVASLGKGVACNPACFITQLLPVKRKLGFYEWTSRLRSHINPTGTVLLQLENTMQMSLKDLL
12-hLO inh: inhibitors of human 12-lipoxygenase (ALOX12); P18054; purified 12-hLO, xylenol orange hydroperoxide absorbance; Potency, µM (top dose mostly 57.1 µM), for the others: at the top dose activity change, negative = inhibition, actives largely listed as inhibitors; 150,000 compounds, 0.12% hits; AID 1452; also: potency is read from the fitted curve at half-maximal effect; nearly all actives have a fitted effect of over 55% in size
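Hydroperoxide output read as Fe(III)-xylenol orange absorbance, 573-to-405 nm ratio, after 30 min reaction with 40 uM arachidonic acid. Enzyme: 150 nM purified human 12hLO, 15 min compound preincubation; 25 mM Hepes pH 7.0, room temperature.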
Active calls of the source: *; [ ] = dose if it differs, or a comment. Unless noted, calls follow the shape of the dose curve; as a rule, active = well fitted curve in the direction sought with a large enough effect; inconclusive = small, poorly fitted or top-dose-only effect, or another doubt; inactive = no such curve, though single readings can be large; an effect the other way counts as inactive or inconclusive. Unless noted, % is scaled to controls: 0 for no effect and ±100 for the full control effect.

What do the screens show for `O=C1/C(=C/c2ccncc2)SC(=S)N1Cc1ccccc1`?
aGal spleen mod: -13%; GLA inh pH 4.5: 1

How did Cc1ccccc1C(=O)NNC(=O)/C=C\C(=O)O do in these assays?
aGal spleen mod: -1%; GLA inh pH 4.5: -6

How did CCOC(=O)c1ccc(NC(=O)CSc2nc(C)cc(=O)[nH]2)cc1 do in these assays?
aGal spleen mod: -3%; PNC assembly inh: -24; ALDH1A1 inh: -3%; HPGD inh: 28µM*; GLA inh pH 4.5: -2; 12-hLO inh: -9%

How did COc1ccccc1N1CCN(C2CCN(C(=O)COc3ccccc3)CC2)CC1 do in these assays?
aGal spleen mod: -8%; ALDH1A1 inh: -8%; GLA inh pH 4.5: 5

What do the screens show for `CCOC(=O)c1c(C)oc2c1c1c(c3ccccc32)OCN(CCCC(=O)O)C1`?
aGal spleen mod: 7%; ALDH1A1 inh: 7.9µM*; GLA inh pH 4.5: -8

How did c1ccc(-c2nn3c(-c4ccco4)nnc3s2)nc1 do in these assays?
aGal spleen mod: -13%; PNC assembly inh: 4; ALDH1A1 inh: 24µM*; HPGD inh: -22%; GLA inh pH 4.5: -4; 12-hLO inh: -4%

Results for CNc1c([N+](=O)[O-])cnn1-c1ccc(F)cc1 ?
aGal spleen mod: 2%; ALDH1A1 inh: inconclusive; GLA inh pH 4.5: -7

How did O=C(CSc1ncc(-c2ccccc2)n1C1CCCC1)N1CCc2ccccc21 do in these assays?
aGal spleen mod: -4%; PNC assembly inh: 13; ALDH1A1 inh: 3.5µM*; HPGD inh: -9%; GLA inh pH 4.5: -9; 12-hLO inh: -7%

How did COc1ccccc1C(=O)NNC(=O)c1ccccc1F do in these assays?
aGal spleen mod: -3%; PNC assembly inh: inconclusive; ALDH1A1 inh: -6%; HPGD inh: -2%; GLA inh pH 4.5: -17; 12-hLO inh: -3%

What do the screens show for `NC(=O)N/N=C/c1cc(Br)ccc1OC(=O)c1ccccc1`?
aGal spleen mod: 10%; PNC assembly inh: -81*; ALDH1A1 inh: 0%; HPGD inh: -10%; GLA inh pH 4.5: 1; 12-hLO inh: 6%

How did COc1ccc(COC(=O)N/N=C2/C[C@@H](O)[C@@H](O)[C@@H]3[C@@H]4C(=O)N(C5CCCCC5)C(=O)[C@H]4CC[C@H]23)cc1 do in these assays?
aGal spleen mod: 8%[17.5 µM]; ALDH1A1 inh: -6%[13.5 µM]

Results for CC(C)CCNC(=O)CCS(=O)(=O)c1cccc2nonc12 ?
aGal spleen mod: -1%; PNC assembly inh: -23; ALDH1A1 inh: 10µM*; HPGD inh: -7%; GLA inh pH 4.5: 0; 12-hLO inh: -4%

How did CC(=O)c1c(C)[nH]c(C(=O)N2CCCCCC2)c1C do in these assays?
aGal spleen mod: 5%; PNC assembly inh: -13; ALDH1A1 inh: -6%; HPGD inh: 13µM*; GLA inh pH 4.5: inconclusive; 12-hLO inh: 7%

What do the screens show for `CC(C)(C)OC(=O)N1CCC(c2cc(=O)n3[nH]c(-c4ccc(Cl)cc4)cc3n2)CC1`?
aGal spleen mod: -20%; PNC assembly inh: -84*; ALDH1A1 inh: 7%; HPGD inh: -14%; GLA inh pH 4.5: 0; 12-hLO inh: 3%

What do the screens show for `O=C(O)/C=C/C(=O)Nc1ccccc1-c1ccccc1NC(=O)/C=C/C(=O)O`?
aGal spleen mod: -2%; PNC assembly inh: 35; ALDH1A1 inh: -7%; HPGD inh: -16%; GLA inh pH 4.5: -1; 12-hLO inh: 0%

Results for Cc1cc(C)c(S(=O)(=O)Nc2ccccc2C(=O)O)cc1C ?
ALDH1A1 inh: inconclusive; HPGD inh: inconclusive; 12-hLO inh: 1%

What do the screens show for `C[C@H]1Cc2c(COc3ccccc3)nc3c(c2CO1)CN(C(=O)NCCc1c[nH]c2ccccc12)CC3`?
aGal spleen mod: -1%[17.5 µM]; ALDH1A1 inh: 12%[13.5 µM]; HPGD inh: 1%; GLA inh pH 4.5: 3; 12-hLO inh: -1%[11.4 µM]

How did N#C/C(=C\c1cccn1-c1ccccc1)C(=O)NC1CCCCC1 do in these assays?
aGal spleen mod: 0%; PNC assembly inh: 11; ALDH1A1 inh: 7.1µM*; HPGD inh: -19%; GLA inh pH 4.5: -3; 12-hLO inh: 1%

How did COc1ccc(-c2nsc(C(=O)N(c3ccc(F)cc3)C(C(=O)NC3CCCC3)c3ccc(OC)cc3)c2N)cc1 (stereo not drawn) do in these assays?
aGal spleen mod: 2%; PNC assembly inh: inconclusive; ALDH1A1 inh: -9%; HPGD inh: inconclusive; GLA inh pH 4.5: -2; 12-hLO inh: 4%

Results for Cc1ccccc1-c1cncnc1NCc1ccccc1 ?
aGal spleen mod: -11%; ALDH1A1 inh: inconclusive

What do the screens show for `CC(C)CCNC(=O)C(c1ccco1)N(Cc1ccccc1)C(=O)c1snc(C(N)=O)c1N` (stereo not drawn)?
aGal spleen mod: 11%; PNC assembly inh: -123*; ALDH1A1 inh: inconclusive; HPGD inh: -9%; GLA inh pH 4.5: -3; 12-hLO inh: -10%

Results for COc1ccc(S(=O)(=O)C(C#N)c2nc3ccccc3nc2N2CCC(C)CC2)cc1 (stereo not drawn) ?
aGal spleen mod: -2%; PNC assembly inh: -16; ALDH1A1 inh: 18µM*; HPGD inh: -16%; GLA inh pH 4.5: -1; 12-hLO inh: -11%

How did c1cncc(CNc2ncncc2-c2ccc3c(c2)OCO3)c1 do in these assays?
aGal spleen mod: 4%; ALDH1A1 inh: inconclusive; HPGD inh: inconclusive; GLA inh pH 4.5: -12; 12-hLO inh: 1%

How did CCCC(=O)NC(=S)Nc1cccc(NC(=O)c2ccccc2Cl)c1 do in these assays?
aGal spleen mod: -1%; PNC assembly inh: -23; ALDH1A1 inh: inconclusive; HPGD inh: -18%; GLA inh pH 4.5: -8; 12-hLO inh: -7%

How did Cc1nc2ccccn2c1C(=O)N/N=C/c1ccccc1[N+](=O)[O-] do in these assays?
aGal spleen mod: 8%; PNC assembly inh: 2; ALDH1A1 inh: -43%; HPGD inh: -7%; GLA inh pH 4.5: -4; 12-hLO inh: -3%

What do the screens show for `O=C1c2ccccc2C(=O)c2c1ccc1c(=O)n(C3CCCCC3)[nH]c21`?
aGal spleen mod: -1%; PNC assembly inh: 7; ALDH1A1 inh: -11%; HPGD inh: 14µM*; GLA inh pH 4.5: -12; 12-hLO inh: 1%

What do the screens show for `CCn1c(CCCc2nc3c([nH]2)c(=O)n(C)c(=O)n3C)nc2c1c(=O)n(C)c(=O)n2C`?
ALDH1A1 inh: 3%[13.5 µM]; HPGD inh: -5%; 12-hLO inh: 2%[11.4 µM]

What do the screens show for `Cc1cc(OCC(=O)NCC(C)C)cc(C)c1Br`?
aGal spleen mod: 0%; PNC assembly inh: 14; ALDH1A1 inh: inconclusive; HPGD inh: 14µM*; GLA inh pH 4.5: 7; 12-hLO inh: -4%

Screening results (PubChem)
